Records with an inconclusive call do not appear. The source made the active and inactive calls. The calls were made as follows, unless noted: active = hit-call score of the fitted dose curve at least 0.9, where 1 is the maximum; inconclusive = response in the unintended direction; inactive = score below 0.9.
Experiments:
[1] = biological target: Glucocorticoid receptor (Homo sapiens) (UniProt P04150); experiment: ATG_GR_TRANS: Attagene TRANS-FACTORIAL HepG2 Assay for human Glucocorticoid Receptor (GR) (AID 2282978); conditions: HepG2 Attagene TRANS GR reporter, mRNA transcription;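 also: activators score as hits since higher reporter transcript over DMSO is fitted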
Procedure, shortened: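 Transiently transfected HepG2 cells express chimeric NR-GAL4 proteins acting on GAL4-UAS reporter units. Compounds are applied for 24 h. mRNA induction over DMSO is measured by capillary electrophoresis.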

[2] = ATG_M_06_TRANS: Attagene TRANS-FACTORIAL HepG2 Assay for M06 Transcription Factor (Internal Marker) (AID 2282983); conditions: HepG2 Attagene TRANS M06 internal marker reporter;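 also: reporter transcript level by RT-PCR then capillary electrophoresis fluorescence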
Procedure, shortened: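 Human liver HepG2 cells bearing transiently transfected chimeric NR-GAL4 reporter units were treated with chemicals for 24 h. Total RNA was reverse-transcribed, reporter sequences amplified and labelled, then quantified by capillary electrophoresis. Activity was fitted upward relative to DMSO.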

[3] = biological target: Nuclear respiratory factor 1 (Homo sapiens) (UniProt Q16656); experiment: ATG_NRF1_CIS: Attagene CIS-FACTORIAL HepG2 Assay for human Nuclear Respiratory Factor 1 (NRF1) Orphan Gene (AID 2282987; active = hit-call score of the fitted dose curve at least 0.9, where 1 is the maximum; inactive = score below 0.9); conditions: HepG2 NRF1 cis-element reporter, Attagene multiplex; actives raise or lower the signal
Procedure, shortened: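 Reporter mRNA induction or loss in HepG2 cells after 24 h dosing; cis-regulated reporter constructs report endogenous transcription-factor activity. Quantified by RT-PCR/capillary electrophoresis fluorescence, DMSO-referenced.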

[4] = biological target: Oxysterols receptor LXR-alpha (Homo sapiens) (UniProt Q13133); experiment: ATG_LXRa_TRANS: Attagene TRANS-FACTORIAL HepG2 Assay for human Liver X Receptor alpha (LXRa) (AID 2282980); conditions: HepG2 Attagene TRANS reporter, LXRa transactivation
Procedure, shortened: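 Transient HepG2 transfectants, 24 h dosing, RT-PCR/CE mRNA reporter quantitation; gain-of-signal vs DMSO.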

[5] = biological target: Oxysterols receptor LXR-beta (Homo sapiens) (UniProt P55055); experiment: ATG_LXRb_TRANS: Attagene TRANS-FACTORIAL HepG2 Assay for human Liver X Receptor beta (LXRb) (AID 2282981); conditions: HepG2 Attagene TRANS GAL4-LXRb reporter, mRNA
Procedure, shortened: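 After 24 h chemical treatment of transfected HepG2 cells carrying exogenous NR-Gal4 chimeras, reporter mRNA was quantified by fluorescent RT-PCR and capillary electrophoresis; activity taken as increase over DMSO controls.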

[6] = biological target: Hepatocyte nuclear factor 4-alpha (Homo sapiens) (UniProt P41235); experiment: ATG_HNF4a_TRANS: Attagene TRANS-FACTORIAL HepG2 Assay for human Hepatocyte Nuclear Factor 4 alpha (HNF4a) (AID 2282982); conditions: HepG2 HNF4a transactivation reporter, mRNA readout
Procedure, shortened: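 Activity of an exogenous HNF4a–Gal4 fusion scored as induced GAL4-UAS reporter transcripts after 24 h chemical exposure of transfected human HepG2 cells. Read-out via RT-PCR with 6-FAM labelling and capillary electrophoresis; rise over DMSO baseline.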

[7] = biological target: Transcriptional activator Myb (Homo sapiens) (UniProt P10242); experiment: ATG_Myb_CIS: Attagene CIS-FACTORIAL HepG2 Assay for human Myeloblastosis (Myb) Proto-Oncogene Transcription Factor (AID 2282986; active = hit-call score of the fitted dose curve at least 0.9, where 1 is the maximum; inactive = score below 0.9); conditions: HepG2 Attagene CIS-FACTORIAL Myb reporter transcription; actives raise or lower the signal
Procedure, shortened: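 Using HepG2 liver cells bearing transiently transfected cis-promoter reporter constructs, the assay measures induction or loss of reporter mRNA after 24 hours of dosing. Detection used fluorescently labeled RT-PCR products separated by capillary electrophoresis.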

[8] = biological target: Nuclear receptor subfamily 4 group A member 2 (Homo sapiens) (UniProt P43354); experiment: ATG_NURR1_TRANS: Attagene TRANS-FACTORIAL HepG2 Assay for human Nuclear Receptor Related Protein 1 (NURR1) (AID 2282985); conditions: HepG2 Attagene TRANS reporter, mRNA readout
Procedure, shortened: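 Reporter transcript induction, measured by RT-PCR with fluorescent labelling, HpaI digestion and capillary electrophoresis, after 24 hr dosing of human HepG2 cells transiently expressing an exogenous NR-Gal4 fusion with GAL4-UAS-driven reporters; DMSO as baseline.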

[9] = biological target: Bile acid receptor (Homo sapiens) (UniProt Q96RI1); experiment: ATG_FXR_TRANS: Attagene TRANS-FACTORIAL HepG2 Assay for Farnesoid X Receptor (FXR) (AID 2282979); conditions: HepG2 Attagene TRANS FXR-GAL4 reporter transcription;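 also: hits raise reporter mRNA above DMSO so AC50 marks FXR activation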
Procedure, shortened: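 Chimeric FXR-GAL4 activity in transiently transfected human HepG2 liver cells is scored as induction of reporter mRNA after 24 h of dosing. Detection uses RT-PCR with fluorescent labelling and capillary electrophoresis, with DMSO serving as baseline.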

[10] = ATG_M_32_TRANS: Attagene TRANS-FACTORIAL HepG2 Assay for M32 Transcription Factor (Internal Marker) (AID 2282984); conditions: HepG2 Attagene TRANS M32 internal marker reporter;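 also: transcript level of a background control reporter unit measured by RT-PCR and capillary electrophoresis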
Procedure, shortened: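 Internal background reporter in transfected HepG2: after 24 h chemical exposure, RNA reverse-transcribed, reporter cDNA amplified, fluorescently labelled and HpaI-cut, then sized by capillary electrophoresis. Gain of signal fitted against DMSO control.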

Measured: AC50

Chain of Oxysterols receptor LXR-alpha (Homo sapiens) (Q13133 whole entry, looked up): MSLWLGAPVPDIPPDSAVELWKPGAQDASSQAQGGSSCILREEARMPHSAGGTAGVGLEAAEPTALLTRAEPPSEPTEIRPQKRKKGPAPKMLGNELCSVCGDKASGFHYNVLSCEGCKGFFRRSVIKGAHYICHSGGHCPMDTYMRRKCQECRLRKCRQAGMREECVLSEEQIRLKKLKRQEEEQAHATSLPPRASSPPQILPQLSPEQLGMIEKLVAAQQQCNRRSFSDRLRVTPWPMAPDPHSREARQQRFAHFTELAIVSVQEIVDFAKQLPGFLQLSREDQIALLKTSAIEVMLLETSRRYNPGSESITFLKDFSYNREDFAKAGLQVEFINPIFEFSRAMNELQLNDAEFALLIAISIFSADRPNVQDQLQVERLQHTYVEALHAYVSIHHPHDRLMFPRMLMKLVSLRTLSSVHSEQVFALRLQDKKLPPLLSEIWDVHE
Chain of Glucocorticoid receptor (Homo sapiens) (P04150 whole entry, looked up, the tested form may be a part): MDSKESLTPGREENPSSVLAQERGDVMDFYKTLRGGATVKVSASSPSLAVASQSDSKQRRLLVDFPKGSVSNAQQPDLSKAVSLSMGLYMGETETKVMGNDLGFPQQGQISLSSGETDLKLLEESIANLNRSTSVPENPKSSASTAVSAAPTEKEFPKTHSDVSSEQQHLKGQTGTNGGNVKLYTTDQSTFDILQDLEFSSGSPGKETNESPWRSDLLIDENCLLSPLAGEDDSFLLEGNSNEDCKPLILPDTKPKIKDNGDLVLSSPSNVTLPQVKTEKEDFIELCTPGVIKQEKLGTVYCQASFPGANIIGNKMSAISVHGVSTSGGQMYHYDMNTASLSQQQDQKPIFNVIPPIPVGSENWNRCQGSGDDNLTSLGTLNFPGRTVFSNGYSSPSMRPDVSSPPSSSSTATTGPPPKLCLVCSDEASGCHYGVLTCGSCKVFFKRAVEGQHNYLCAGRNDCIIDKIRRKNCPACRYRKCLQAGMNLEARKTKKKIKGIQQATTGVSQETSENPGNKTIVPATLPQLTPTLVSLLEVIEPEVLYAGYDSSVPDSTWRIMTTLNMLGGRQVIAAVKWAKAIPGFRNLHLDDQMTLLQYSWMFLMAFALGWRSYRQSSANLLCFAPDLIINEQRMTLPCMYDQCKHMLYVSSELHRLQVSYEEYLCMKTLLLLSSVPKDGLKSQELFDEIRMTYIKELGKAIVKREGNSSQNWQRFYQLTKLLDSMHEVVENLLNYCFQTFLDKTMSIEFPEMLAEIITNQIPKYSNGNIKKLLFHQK
Chain of Transcriptional activator Myb (Homo sapiens) (P10242 whole entry, looked up): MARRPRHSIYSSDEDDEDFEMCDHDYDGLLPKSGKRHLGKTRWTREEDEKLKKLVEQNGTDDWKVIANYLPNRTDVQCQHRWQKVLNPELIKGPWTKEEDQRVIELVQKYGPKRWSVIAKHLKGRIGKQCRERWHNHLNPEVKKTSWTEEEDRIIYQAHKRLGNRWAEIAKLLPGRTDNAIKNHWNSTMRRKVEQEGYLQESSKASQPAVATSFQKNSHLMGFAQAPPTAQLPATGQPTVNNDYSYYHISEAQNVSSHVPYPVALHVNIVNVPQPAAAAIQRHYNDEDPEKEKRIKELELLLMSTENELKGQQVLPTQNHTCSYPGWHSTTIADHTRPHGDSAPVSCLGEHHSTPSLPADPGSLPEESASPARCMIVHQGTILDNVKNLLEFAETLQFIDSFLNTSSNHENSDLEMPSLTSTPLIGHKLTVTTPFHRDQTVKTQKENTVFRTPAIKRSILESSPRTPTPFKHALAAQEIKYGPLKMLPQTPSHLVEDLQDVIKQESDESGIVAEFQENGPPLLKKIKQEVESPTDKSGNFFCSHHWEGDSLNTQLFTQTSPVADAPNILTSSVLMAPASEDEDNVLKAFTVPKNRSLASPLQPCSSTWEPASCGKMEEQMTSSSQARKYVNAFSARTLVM
Chain of Hepatocyte nuclear factor 4-alpha (Homo sapiens) (P41235 whole entry, looked up, the tested form may be a part): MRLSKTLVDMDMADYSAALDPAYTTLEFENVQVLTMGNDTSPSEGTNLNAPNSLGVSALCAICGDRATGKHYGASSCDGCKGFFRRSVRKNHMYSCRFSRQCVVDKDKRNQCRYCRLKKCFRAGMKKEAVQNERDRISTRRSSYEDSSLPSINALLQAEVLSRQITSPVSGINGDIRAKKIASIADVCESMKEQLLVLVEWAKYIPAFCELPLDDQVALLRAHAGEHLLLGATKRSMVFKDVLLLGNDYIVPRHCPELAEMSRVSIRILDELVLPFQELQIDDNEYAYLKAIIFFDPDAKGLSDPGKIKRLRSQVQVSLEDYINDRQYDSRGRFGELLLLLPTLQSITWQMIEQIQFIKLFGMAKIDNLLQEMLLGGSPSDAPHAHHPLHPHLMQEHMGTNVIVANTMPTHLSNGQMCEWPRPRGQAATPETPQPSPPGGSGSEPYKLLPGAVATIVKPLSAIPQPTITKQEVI
Chain of Oxysterols receptor LXR-beta (Homo sapiens) (P55055 whole entry, looked up, the tested form may be a part): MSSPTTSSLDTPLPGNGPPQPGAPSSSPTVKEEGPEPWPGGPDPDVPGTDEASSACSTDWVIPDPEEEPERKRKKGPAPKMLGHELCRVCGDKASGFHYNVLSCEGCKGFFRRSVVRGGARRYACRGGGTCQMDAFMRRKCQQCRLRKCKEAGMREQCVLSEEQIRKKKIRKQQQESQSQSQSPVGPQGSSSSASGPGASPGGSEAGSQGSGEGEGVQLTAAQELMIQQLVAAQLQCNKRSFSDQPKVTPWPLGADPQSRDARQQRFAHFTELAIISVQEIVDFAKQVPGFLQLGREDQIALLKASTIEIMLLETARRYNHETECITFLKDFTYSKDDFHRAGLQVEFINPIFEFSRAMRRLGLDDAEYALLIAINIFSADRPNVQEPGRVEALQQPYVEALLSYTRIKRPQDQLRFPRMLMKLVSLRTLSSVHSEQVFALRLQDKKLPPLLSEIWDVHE
Chain of Nuclear receptor subfamily 4 group A member 2 (Homo sapiens) (P43354 whole entry, looked up, the tested form may be a part): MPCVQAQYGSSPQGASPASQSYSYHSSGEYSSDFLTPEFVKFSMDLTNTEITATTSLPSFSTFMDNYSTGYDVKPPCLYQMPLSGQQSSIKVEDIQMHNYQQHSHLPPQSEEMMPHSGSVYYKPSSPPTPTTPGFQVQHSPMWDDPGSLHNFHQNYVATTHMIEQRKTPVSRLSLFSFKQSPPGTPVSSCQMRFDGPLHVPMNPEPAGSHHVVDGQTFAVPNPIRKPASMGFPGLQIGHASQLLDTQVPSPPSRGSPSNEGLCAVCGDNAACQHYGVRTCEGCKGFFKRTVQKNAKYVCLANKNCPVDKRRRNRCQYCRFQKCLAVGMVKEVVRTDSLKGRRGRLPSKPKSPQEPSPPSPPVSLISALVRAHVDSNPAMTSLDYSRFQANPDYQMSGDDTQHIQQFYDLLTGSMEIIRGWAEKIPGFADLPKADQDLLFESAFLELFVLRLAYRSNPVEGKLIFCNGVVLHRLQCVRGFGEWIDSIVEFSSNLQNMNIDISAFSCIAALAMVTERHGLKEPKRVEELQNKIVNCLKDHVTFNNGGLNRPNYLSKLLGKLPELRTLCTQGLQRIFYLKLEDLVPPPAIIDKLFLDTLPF
Chain of Nuclear respiratory factor 1 (Homo sapiens) (Q16656 whole entry, looked up): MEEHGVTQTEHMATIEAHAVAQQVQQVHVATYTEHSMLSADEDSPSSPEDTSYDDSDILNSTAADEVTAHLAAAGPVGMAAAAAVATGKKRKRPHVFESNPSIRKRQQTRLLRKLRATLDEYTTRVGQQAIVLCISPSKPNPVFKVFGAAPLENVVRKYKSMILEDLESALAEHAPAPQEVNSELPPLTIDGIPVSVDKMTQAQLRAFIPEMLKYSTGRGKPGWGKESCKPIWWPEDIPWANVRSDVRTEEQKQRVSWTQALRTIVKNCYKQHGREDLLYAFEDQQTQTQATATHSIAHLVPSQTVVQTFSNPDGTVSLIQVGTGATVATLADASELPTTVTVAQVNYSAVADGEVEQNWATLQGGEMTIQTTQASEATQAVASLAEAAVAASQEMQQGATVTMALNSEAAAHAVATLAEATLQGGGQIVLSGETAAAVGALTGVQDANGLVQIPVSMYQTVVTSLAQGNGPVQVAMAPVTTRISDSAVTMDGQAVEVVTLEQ
Chain of Bile acid receptor (Homo sapiens) (Q96RI1 whole entry, looked up, the tested form may be a part): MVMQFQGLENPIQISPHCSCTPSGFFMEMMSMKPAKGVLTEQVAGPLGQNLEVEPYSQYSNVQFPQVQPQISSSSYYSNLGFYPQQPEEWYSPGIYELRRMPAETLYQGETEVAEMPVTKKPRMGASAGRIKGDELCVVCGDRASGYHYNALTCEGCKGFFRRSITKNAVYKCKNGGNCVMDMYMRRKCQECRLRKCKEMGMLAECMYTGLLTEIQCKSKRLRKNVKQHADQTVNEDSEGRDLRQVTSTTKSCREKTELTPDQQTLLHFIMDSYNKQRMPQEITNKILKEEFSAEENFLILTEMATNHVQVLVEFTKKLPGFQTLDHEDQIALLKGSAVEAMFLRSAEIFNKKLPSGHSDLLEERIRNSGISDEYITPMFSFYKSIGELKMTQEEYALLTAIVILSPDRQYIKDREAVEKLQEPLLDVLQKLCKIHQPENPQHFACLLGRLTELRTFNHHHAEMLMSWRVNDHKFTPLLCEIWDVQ

NC(=O)NO
inactive: [1] | [2] | [3]

O=C(OC[C@H]1O[C@@H](OC(=O)c2cc(O)c(O)c(OC(=O)c3cc(O)c(O)c(O)c3)c2)[C@H](OC(=O)c2cc(O)c(O)c(OC(=O)c3cc(O)c(O)c(O)c3)c2)[C@@H](OC(=O)c2cc(O)c(O)c(OC(=O)c3cc(O)c(O)c(O)c3)c2)[C@@H]1OC(=O)c1cc(O)c(O)c(OC(=O)c2cc(O)c(O)c(O)c2)c1)c1cc(O)c(O)c(OC(=O)c2cc(O)c(O)c(O)c2)c1
inactive: [4] | [5] | [6] | [2] | [7] | [3]

O=c1n(CC2CO2)c(=O)n(CC2CO2)c(=O)n1CC1CO1 (stereo unspecified)
not listed: [1] | [9] | [10]
inactive: all other assays above

Cc1c(-c2cccnc2)c2ccccc2n1CCCCC(=O)O
inactive: [9] | [5] | [3]

CCCC(=O)OCC
inactive: [1] | [6] | [8] | [7] | [3]

CC(=O)c1ccc2c(c1)[C@H](NC(=O)c1ccc(F)cc1)[C@@H](O)C(C)(C)O2
inactive: [1] | [5] | [10] | [7] | [3]

CC(C)CC(C)(O)C#CC(C)(O)CC(C)C (stereo unspecified)
inactive: [1] | [7] | [3]

CC(C)(O)c1coc(S(=O)(=O)NC(=O)Nc2c3c(cc4c2CCC4)CCC3)c1
inactive: [1] | [5] | [10] | [8] | [7] | [3]

CCCCCCCCO
inactive: [1] | [6] | [7] | [3]

CCc1cc(SCc2sc(-c3ccc(C(F)(F)F)cc3)nc2CN2CCN(c3ccc(OC)cc3)CC2)ccc1OCC(=O)O
not listed: [1]
inactive: all other assays above

COC(=O)c1c(Cl)c(Cl)c(C(=O)OC)c(Cl)c1Cl
inactive: [9] | [4] | [6] | [10] | [8] | [3]

O=C(O)c1cccc(Oc2ccccc2)c1
inactive: [1] | [2] | [3]

CCC(C)(C)C(=O)O[C@H]1C[C@@H](C)C=C2C=C[C@H](C)[C@H](CC[C@@H]3C[C@@H](O)CC(=O)O3)[C@H]21
inactive: [1] | [4] | [3]

COC(=O)CC(=O)OC
inactive: [1] | [6] | [2] | [8] | [3]

O=c1[nH]c2ccc(S(=O)CCN3CCC(Cc4ccc(F)cc4)CC3)cc2o1 (stereo unspecified)
inactive: [1] | [5] | [2] | [8] | [7] | [3]

CCCCCCCCCCCCCCCO
inactive: [9] | [2] | [10] | [7] | [3]

CN(C)c1ccc(Cc2ccc(N(C)C)cc2)cc1
inactive: [9] | [5] | [2] | [7] | [3]
active: [8] 49.1 µM

CCCCC(CC)COC(=O)c1ccc(C(=O)OCC(CC)CCCC)cc1 (stereo unspecified)
inactive: [9] | [4] | [6] | [2] | [7] | [3]

O=C1CCCCCN1
not listed: [1] | [6] | [10]
inactive: all other assays above

CCOCCO
inactive: [1] | [2] | [7] | [3]

CCOC(=O)COc1ccc2c(c1)CC(NCC(O)c1cccc(Cl)c1)CC2 (stereo unspecified)
inactive: [10] | [8] | [3]

O=C(O)CCN(C1(C(=O)NO)CCCC1)S(=O)(=O)c1ccc(Oc2ccc(F)cc2)cc1
inactive: [6] | [3]

CC(C)CCCCCCOC(=O)c1ccc(C(=O)OCCCCCCC(C)C)c(C(=O)OCCCCCCC(C)C)c1
inactive: [2] | [7] | [3]

CCN(C(=O)c1cc(C)cc(OC[C@H](C)Nc2ccncc2)c1)C(C)C
active: [4] 0.486 µM
inactive: [2] | [10] | [8] | [7] | [3]

Source: PubChem BioAssay (EPA / NIEHS)
